Compounds without any hit were thinned out: in the full panel of roughly 83,000, 20% have a hit.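 Single-dose data. Exposure time 48 hours. Values below 10 considered active.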 Values without a mark were called inactive. Calls of active or inactive are those of the source.
Each compound was assayed on OVCAR-8 ovarian (assay: NCI-60 one-dose screen, 48 h (100 = growth as untreated, 0 = no growth, -100 = all killed)). Conditions: 10 µM unless noted.

**Q.** How did the growth turn out when `CCC(=O)Nc1nnc(Cc2ccc(OC)c(OC)c2)s1` was run?
**A.** -32.6% (active)

**Q.** For `NC(=O)c1cc(Cl)ccc1NC(=O)COc1ccccc1`, which growth is on record?
**A.** 60.1%

**Q.** Which growth does the source give for `CCC12CCC3c4ccc(O)cc4CCC3C1CC(O)C2O` (stereo not given) here?
**A.** 91.5%

**Q.** `O=C1NC(=S)S/C1=C\c1cccc([N+](=O)[O-])c1` was tested. Which growth did it give?
**A.** 101%

**Q.** For `CCCCCn1c(=N)n(CC(O)COc2cccc(C)c2)c2ccccc21` (stereo not given), which growth is on record?
**A.** 20.9%

**Q.** `Cn1c2ccccc2c2nn(C(=O)c3ccccc3)c(=O)nc21` was tested. Which growth did it give?
**A.** 117%

**Q.** How did the growth turn out when `N#CC1=C(N)Oc2cc(N)ccc2C1c1ccc(F)cc1` (stereo not given) was run?
**A.** 98.6%

**Q.** How did the growth turn out when `COc1ccc(-c2c3c(N)c4c(nc3nc3c2c(C)nn3-c2ccccc2)CCCCC4)cc1` was run?
**A.** 83.2%

**Q.** Which growth does the source give for `CC(C)OC1=C(Cl)C(=O)c2ccccc2C1=O` here?
**A.** 75.9%

**Q.** With `O=c1[nH]c(-c2ccccn2)nc2sc3c(c12)CCCCCC3` as the compound, how does the growth read?
**A.** 29.9%

**Q.** For `COc1c(O)c2c3c(c1OC)-c1ccccc1CC3N(S(=O)(=O)c1ccc(C)cc1)CC2` (stereo not given), which growth is on record?
**A.** 53.7%

**Q.** `COc1cc(-c2nc3ccccc3o2)cc(CN2CCN(c3ccccc3)CC2)c1O` was tested. Which growth did it give?
**A.** 78.3%

**Q.** For `O=C1/C(=C/c2ccccc2F)CNC/C1=C\c1ccccc1F`, which growth is on record?
**A.** 2.92% (active)

**Q.** `CN([N-]C(=O)CC(=O)[N-]N(C)C(=S)c1ccccc1)C(=S)c1ccccc1.[Cu+2]` was tested. Which growth did it give?
**A.** -39.1% (active)

**Q.** With `COC(=O)c1ccc(C(=O)Nc2ccccc2N)cc1` as the compound, how does the growth read?
**A.** 56.9%

**Q.** Which growth does the source give for `FC(F)(F)c1cc(CNc2ncc(Br)c(Cl)n2)cc(C(F)(F)F)c1` here?
**A.** 101%

**Q.** How did the growth turn out when `COc1ccc(NC(=O)COc2ccccc2)c(C(N)=O)c1` was run?
**A.** 35.2%

**Q.** With `Cn1c2ccccc2c2nn(Cc3ccccc3)c(=O)nc21` as the compound, how does the growth read?
**A.** 107%

**Q.** Which growth does the source give for `CCCCNNC(=O)c1ccc(Br)cc1` here?
**A.** 25.8%

**Q.** `Cc1nc2cc(Nc3nc(Nc4ccc(F)cc4)nc(-c4cccs4)n3)ccc2n1Cc1ccccc1` was tested. Which growth did it give?
**A.** 37%

**Q.** Which growth does the source give for `Cc1ccc(C2SCC(=O)N2NC(=O)c2[nH]c3ccc(F)cc3c2-c2ccccc2)cc1` (stereo not given) here?
**A.** 92.1%

**Q.** With `O=S(=O)(OCCO)c1ccccc1` as the compound, how does the growth read?
**A.** 90.6%

**Q.** For `Cc1ccc(S(=O)(=O)N2CCc3ccc(O)c4c3C2CCc2ccccc2-4)cc1` (stereo not given), which growth is on record?
**A.** 98.8%

**Q.** For `Cc1nc2cc(Nc3nc(N4CCOCC4)nc(N4CCN(C)CC4)n3)ccc2n1Cc1ccccc1`, which growth is on record?
**A.** 98.3%

**Q.** With `Clc1ccc(C2=NN(c3ccccc3)[C@H](c3cn(-c4ccccc4)nc3-c3ccccc3)C2)cc1` as the compound, how does the growth read?
**A.** 106%

**Q.** With `COc1cccc(OC)c1OC(=O)c1ccccc1` as the compound, how does the growth read?
**A.** 106%

**Q.** With `CCSc1nnc2c3cc(Br)ccc3n(C)c2n1` as the compound, how does the growth read?
**A.** 97.2%

**Q.** Which growth does the source give for `Cc1nn(-c2ccccc2)c2nc3nc4c(c(N)c3c(-c3ccc(Cl)cc3)c12)CCCC4` here?
**A.** 92.6%

**Q.** With `Cc1ccc(S(=O)(=O)N(c2ccc(Cl)cc2)c2ccc(Br)cc2C(=O)O)cc1` as the compound, how does the growth read?
**A.** 101%

**Q.** Which growth does the source give for `Cc1ccc2c(c1)c(Sc1ccc(C(=O)NO)cc1)c1n2CN(C)CC1` here?
**A.** 5.57% (active)

**Q.** Which growth does the source give for `COc1cc(CNCCCN2C(=O)c3ccc4c5c(ccc(c35)C2=O)C(=O)N(CCCNCc2cc(OC)c(OC)c(OC)c2)C4=O)cc(OC)c1OC` here?
**A.** -52% (active)

**Q.** How did the growth turn out when `CCCCCCCCCCCC(=O)[O][Sn]([CH2]CCC)([CH2]CCC)[CH2]CCC` was run?
**A.** -81.4% (active)

**Q.** With `COc1cc(NC(=O)COc2ccccc2)c(C(N)=O)cc1OC` as the compound, how does the growth read?
**A.** 34.2%

**Q.** Which growth does the source give for `C=CC(=O)N1CC2(CCC(n3nc(-c4ccc(Oc5ccccc5)cc4)c4c(N)ncnc43)CC2)C1` here?
**A.** -36.5% (active)

**Q.** Which growth does the source give for `CC(=O)OC[C@H](O)[C@@]1(O)CC[C@H]2[C@@H]3CCC4=CC(=O)CC[C@]4(C)[C@H]3[C@@H](O)C[C@@]21C` here?
**A.** 98.5%

**Q.** `Cc1ccc(S(=O)(=O)N2CCc3ccc(O)c4c3C2Cc2cc(Cl)ccc2-4)cc1` (stereo not given) was tested. Which growth did it give?
**A.** 75.4%

**Q.** `COc1cc(/C=C/C(=O)C(=Cc2ccc(F)c(F)c2)C(=O)/C=C/c2ccc(O)c(OC)c2)ccc1O` was tested. Which growth did it give?
**A.** 11.1%

**Q.** With `CCOC(=O)c1cc2c(n(C)c1=O)-c1cnn(-c3ccc(OC)cc3)c1CC2` as the compound, how does the growth read?
**A.** 93.8%

**Q.** `Cc1ccc(S(=O)(=O)N2CCc3ccc(O)c4c3C2Cc2ccc3c(c2-4)OCO3)cc1` (stereo not given) was tested. Which growth did it give?
**A.** 31.1%

**Q.** `O=C(Nc1nc2ccccc2[nH]1)C(=O)Nc1nc2ccccc2[nH]1` was tested. Which growth did it give?
**A.** 102%

What follows are compounds tested on OVCAR-5 ovarian in the same assay as above. Conditions: 10 µM unless noted.

**Q.** `CCC(=O)Nc1nnc(Cc2ccc(OC)c(OC)c2)s1` was tested. Which growth did it give?
**A.** 85.9%

**Q.** How did the growth turn out when `NC(=O)c1cc(Cl)ccc1NC(=O)COc1ccccc1` was run?
**A.** 80.5%

**Q.** For `CCC12CCC3c4ccc(O)cc4CCC3C1CC(O)C2O` (stereo not given), which growth is on record?
**A.** 103%

**Q.** With `O=C1NC(=S)S/C1=C\c1cccc([N+](=O)[O-])c1` as the compound, how does the growth read?
**A.** 96.9%

**Q.** For `CCCCCn1c(=N)n(CC(O)COc2cccc(C)c2)c2ccccc21` (stereo not given), which growth is on record?
**A.** 61.7%

**Q.** How did the growth turn out when `Cn1c2ccccc2c2nn(C(=O)c3ccccc3)c(=O)nc21` was run?
**A.** 101%

**Q.** How did the growth turn out when `N#CC1=C(N)Oc2cc(N)ccc2C1c1ccc(F)cc1` (stereo not given) was run?
**A.** 97.2%

**Q.** `COc1ccc(-c2c3c(N)c4c(nc3nc3c2c(C)nn3-c2ccccc2)CCCCC4)cc1` was tested. Which growth did it give?
**A.** 86.3%

**Q.** With `CC(C)OC1=C(Cl)C(=O)c2ccccc2C1=O` as the compound, how does the growth read?
**A.** 101%

**Q.** Which growth does the source give for `O=c1[nH]c(-c2ccccn2)nc2sc3c(c12)CCCCCC3` here?
**A.** 58.6%

**Q.** For `COc1c(O)c2c3c(c1OC)-c1ccccc1CC3N(S(=O)(=O)c1ccc(C)cc1)CC2` (stereo not given), which growth is on record?
**A.** 79.2%

**Q.** With `COc1cc(-c2nc3ccccc3o2)cc(CN2CCN(c3ccccc3)CC2)c1O` as the compound, how does the growth read?
**A.** 117%

**Q.** With `O=C1/C(=C/c2ccccc2F)CNC/C1=C\c1ccccc1F` as the compound, how does the growth read?
**A.** -41.3% (active)

**Q.** With `CN([N-]C(=O)CC(=O)[N-]N(C)C(=S)c1ccccc1)C(=S)c1ccccc1.[Cu+2]` as the compound, how does the growth read?
**A.** -53.4% (active)

**Q.** Which growth does the source give for `COC(=O)c1ccc(C(=O)Nc2ccccc2N)cc1` here?
**A.** 53.4%

**Q.** Which growth does the source give for `FC(F)(F)c1cc(CNc2ncc(Br)c(Cl)n2)cc(C(F)(F)F)c1` here?
**A.** 102%

**Q.** With `COc1ccc(NC(=O)COc2ccccc2)c(C(N)=O)c1` as the compound, how does the growth read?
**A.** 43.6%

**Q.** With `Cn1c2ccccc2c2nn(Cc3ccccc3)c(=O)nc21` as the compound, how does the growth read?
**A.** 92.8%

**Q.** Which growth does the source give for `CCCCNNC(=O)c1ccc(Br)cc1` here?
**A.** 41.1%

**Q.** How did the growth turn out when `Cc1nc2cc(Nc3nc(Nc4ccc(F)cc4)nc(-c4cccs4)n3)ccc2n1Cc1ccccc1` was run?
**A.** 92%

**Q.** Which growth does the source give for `Cc1ccc(C2SCC(=O)N2NC(=O)c2[nH]c3ccc(F)cc3c2-c2ccccc2)cc1` (stereo not given) here?
**A.** 99.9%

**Q.** For `O=S(=O)(OCCO)c1ccccc1`, which growth is on record?
**A.** 92%

**Q.** With `Cc1ccc(S(=O)(=O)N2CCc3ccc(O)c4c3C2CCc2ccccc2-4)cc1` (stereo not given) as the compound, how does the growth read?
**A.** 110%

**Q.** For `Cc1nc2cc(Nc3nc(N4CCOCC4)nc(N4CCN(C)CC4)n3)ccc2n1Cc1ccccc1`, which growth is on record?
**A.** 96.7%

**Q.** Which growth does the source give for `Clc1ccc(C2=NN(c3ccccc3)[C@H](c3cn(-c4ccccc4)nc3-c3ccccc3)C2)cc1` here?
**A.** 97.8%

**Q.** Which growth does the source give for `COc1cccc(OC)c1OC(=O)c1ccccc1` here?
**A.** 107%

**Q.** Which growth does the source give for `CCSc1nnc2c3cc(Br)ccc3n(C)c2n1` here?
**A.** 105%

**Q.** With `Cc1nn(-c2ccccc2)c2nc3nc4c(c(N)c3c(-c3ccc(Cl)cc3)c12)CCCC4` as the compound, how does the growth read?
**A.** 96.3%

**Q.** How did the growth turn out when `Cc1ccc(S(=O)(=O)N(c2ccc(Cl)cc2)c2ccc(Br)cc2C(=O)O)cc1` was run?
**A.** 101%

**Q.** How did the growth turn out when `Cc1ccc2c(c1)c(Sc1ccc(C(=O)NO)cc1)c1n2CN(C)CC1` was run?
**A.** 7.36% (active)

**Q.** Which growth does the source give for `COc1cc(CNCCCN2C(=O)c3ccc4c5c(ccc(c35)C2=O)C(=O)N(CCCNCc2cc(OC)c(OC)c(OC)c2)C4=O)cc(OC)c1OC` here?
**A.** -67.7% (active)

**Q.** `CCCCCCCCCCCC(=O)[O][Sn]([CH2]CCC)([CH2]CCC)[CH2]CCC` was tested. Which growth did it give?
**A.** -96.9% (active)

**Q.** `COc1cc(NC(=O)COc2ccccc2)c(C(N)=O)cc1OC` was tested. Which growth did it give?
**A.** 48.8%

**Q.** For `C=CC(=O)N1CC2(CCC(n3nc(-c4ccc(Oc5ccccc5)cc4)c4c(N)ncnc43)CC2)C1`, which growth is on record?
**A.** -0.902% (active)

**Q.** For `CC(=O)OC[C@H](O)[C@@]1(O)CC[C@H]2[C@@H]3CCC4=CC(=O)CC[C@]4(C)[C@H]3[C@@H](O)C[C@@]21C`, which growth is on record?
**A.** 96.6%

**Q.** How did the growth turn out when `Cc1ccc(S(=O)(=O)N2CCc3ccc(O)c4c3C2Cc2cc(Cl)ccc2-4)cc1` (stereo not given) was run?
**A.** 99%

**Q.** How did the growth turn out when `COc1cc(/C=C/C(=O)C(=Cc2ccc(F)c(F)c2)C(=O)/C=C/c2ccc(O)c(OC)c2)ccc1O` was run?
**A.** 115%

**Q.** Which growth does the source give for `CCOC(=O)c1cc2c(n(C)c1=O)-c1cnn(-c3ccc(OC)cc3)c1CC2` here?
**A.** 95.2%

**Q.** Which growth does the source give for `Cc1ccc(S(=O)(=O)N2CCc3ccc(O)c4c3C2Cc2ccc3c(c2-4)OCO3)cc1` (stereo not given) here?
**A.** 45.8%

**Q.** Which growth does the source give for `O=C(Nc1nc2ccccc2[nH]1)C(=O)Nc1nc2ccccc2[nH]1` here?
**A.** 88.6%

Source: PubChem BioAssay (NCI)
